Here are results for 18 compounds from PubChem BioAssay (NCATS).

The structures appear in SMILES notation. Results filed as inconclusive are left out. Unmarked numbers belong to inactive results. Calls follow the shape of the full dose curve.

The experiment in a line: A High-Content qHTS Against Drug Library for the Identification of Small Molecules that Inhibit DYT1 Early Onset Primary Dystonia-Associated Cell Pathology (AID 1645839). The conditions noted are these: HEK293 Flp-In EGFP-delE TorsinA, punctate imaging, 48 h; series mostly up to 46.1 µM; % pathology change, negative = correction: at the top concentration. The method, boiled down:
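In this high-content image screen, delE TorsinA mislocalization in inducible Flp-In 293 cells is scored as %pathology, with cell count serving as the counterscreen. Compound exposure lasts 48 h under tetracycline induction in reduced-serum medium.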
A general note: Quantitative high-throughput screening tests each substance at several concentrations.
Take `O=C(O)C(=O)Nc1cccc(-c2nn[nH]n2)c1`: the “% pathology change, negative = correction” value (“% pathology change” for short) is 5.36%. In the case of `C/C(=N\O)[C@@H](C)NCC(C)(C)CN[C@H](C)/C(C)=N/O` it was 15.7%; in that of `C#Cc1ccc(-c2ccccc2F)cc1`, -15.1%; in that of `CC(=O)c1ccc(O)c(C(N)=O)c1`, 1.79%.

With `Cc1ccc2c(Cl)cc(Cl)c(O)c2n1`, the “% pathology change” value was -13.7%.

Turning to `CC(=O)O[C@@H]1CC2C3CCc4cc(OC(=O)c5ccccc5)ccc4C3CCC2(C)[C@H]1OC(C)=O` (stereo partly drawn), the “% pathology change” value is 11.3%. For the compound `Nc1ccc(C(=O)OCC(O)CO)cc1` (stereo not drawn), the “% pathology change” value is -6.96%. To `O=C1OC2(c3ccccc31)c1cc(I)c(O)c(I)c1Oc1c2cc(I)c(O)c1I` belongs -3.82%. In the case of `CN1Cc2cc(C(=O)N3CCC(C4CCNCC4)CC3)ccc2NC(CC(=O)O)C1=O` (stereo not drawn) it was 8.27%; in that of `NCC[C@H](O)C(=O)N[C@@H]1C[C@H](N)[C@@H](O[C@H]2O[C@H](CN)[C@@H](O)[C@H](O)[C@@H]2O)[C@H](O)[C@@H]1O[C@H]1O[C@H](CO)[C@@H](O)[C@H](N)[C@@H]1O`, -0.271% [at 0.369 µM]; in that of `CCOc1c(N2CCOCC2)cnn(C)c1=O`, 2.62%.

`COc1cc(S(N)(=O)=O)cc(C(=O)O)c1OC`: the “% pathology change” value is 2.56%. To `CC1CC(=O)NN=C1c1ccc(NCC(C)(C)NCC(O)COc2cc(Cl)ccc2C#N)cc1` (stereo not drawn) belongs -16%; to `NC(=O)COCCN1CCN(C(c2ccccc2)c2ccc(Cl)cc2)CC1` (stereo not drawn), -0.135%. `CO/N=C(\C(=O)O)c1csc(NC(=O)CCl)n1`: the “% pathology change” value was 2.88%. On to `C1N2CN3CN1CN(C2)C3`, for which the “% pathology change” value was 3.37%. `CC(C)C(=O)Nc1cccc(C(F)(F)F)c1`: the “% pathology change” value was 0.745%. Take `CCCC(=O)OCOC(=O)C1=C(C)NC(C)=C(C(=O)OC)C1c1cccc(Cl)c1Cl` (stereo not drawn): the “% pathology change” value was 0.527%.
